# Bioassay records as filed in PubChem BioAssay.
# A selection: hits, their analogues and other compounds. The true share with any hit is near 19%.
# HT1080 IDH1KD tx: toxicity to HT-1080 IDH1 knockdown cells (counter line); HT-1080 IDH1 knockdown viability, ATP luminescence, 48 h; Potency, µM (highest dose often 46.1 µM), for the others: at the top dose activity, negative = toxicity, usual class: cytotoxic; 2% of 360,000 active;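 also: potency is read from the fitted curve at half-maximal effect; 0% = DMSO wells and -100% = cell-free medium wells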
#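 Knockdown cells (IDH1KD HT-1080) received compounds 2 h after plating at 750 cells/well and were kept 48 h at 37 °C in 5% FBS RPMI. A CellTiter-Glo luminescence read gave % activity for curve fitting.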
# ELG1 DNA repair: blocks ELG1-dependent DNA repair in HEK293T cells; Potency, µM (top dose mostly 46.1 µM), for inactives: at the top dose activity change, negative = inhibition, most hits filed as inhibitors; 2.3% of 330,000 active; AID 504467; HEK293T ELG1-luciferase reporter, luminescence, 16 h; DNA damage induced by 5-fluorouridine; also: potency is read from the fitted curve at half-maximal effect; nearly all actives have a fitted effect of over 55% in size
#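 Reporter activity after DNA damage by 5-fluorouridine is monitored. Compound-treated cells incubate 16 hr at 37 °C, then ONE-Glo is added for 30 min before luminescence reading.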
# HT1080NT lethal: kills 2HG-producing HT-1080-NT fibrosarcoma cells. HT-1080-NT fibrosarcoma viability, CellTiter-Glo ATP luminescence, 48 h. Potency, µM (highest dose often 46.1 µM), without a hit: top-dose activity, negative = less viability, hits mostly cytotoxic. 1.6% of 360,000 active. AID 686970;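 also: NT is the 2HG producing partner of a matched IDH1 knockdown line; potency is read from the fitted curve at half-maximal effect; 0% = DMSO-treated cells and -100% = media-only wells without cells; nearly all actives have a fitted effect of over 55% in size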
#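 Read-out is CellTiter-Glo luminescence after 10 minutes at room temperature, following 48 hours' compound treatment of HT-1080-NT cells (750 cells/well, RPMI, 5% FBS, 37 degrees C).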
# IL1B secr inh: inflammasome signaling inhibition, IL-1 beta readout | THP-1 LPS/ATP IL-1B secretion, AlphaLISA, 16 h; active compounds read low | activity change, % at 57.5 µM | 4.7% of 360,000 active; in the data active = activity change below about -50%; inconclusive = mostly about -30% to -49%
#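 Secreted IL-1B measured by AlphaLISA bead assay after 16 h compound exposure of THP-1 cells; compounds (final up to 57.5 uM) added 1 h before LPS (250 ng/mL) and ATP (1.25 mM) stimulation; lower signal means less secretion.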
# TDP1 cell CPT: growth inhibition of DT40 Tdp1-/-;hTDP1 cells with camptothecin (screen for TDP1 inhibitors); chicken DT40 Tdp1-/-;hTDP1 cells + 20 nM CPT, ATP luminescence, 48 h; Potency, µM (highest dose often 46.2 µM), inactives show at the top dose activity change, negative = growth inhibition, hits mostly inhibitors; 12% of 420,000 active; also: potency is read from the fitted curve at half-maximal effect; nearly all actives have a fitted effect of over 55% in size
#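 Cell growth measured by CellTiter-Glo luminescence after a minimum 48 h, 37 C compound exposure with 20 nM CPT in Tdp1-knockout DT40 cells stably expressing hTDP1, seeded 400/well; qHTS titration format.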
# DT40 TDP1 no CPT: qHTS for Inhibitors of human tyrosyl-DNA phosphodiesterase 1 (TDP1): qHTS in cells in absence of CPT; 15% of 420,000 active; Potency, µM (series often up to 46.2 µM), without a hit: at the highest dose activity change, negative = growth inhibition, usual class: inhibitors; DT40 Tdp1-/- hTDP1 cells, no CPT, ATP luminescence, 48 h; AID 686978, 2013; also: potency is read from the fitted curve at half-maximal effect; nearly all actives have a fitted effect of over 55% in size
#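 Readout: luminescence from CellTiter-Glo after 30 min in the dark at RT. Cells: DT40 Tdp1-/- with stable hTDP1, 400/well. Exposure: compounds alone, ≥48 hr, 37 °C.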
# The depositor's hits bear a star; ? = inconclusive; · = not tested or not shown; [ ] = another dose, or the depositor's remark. Unless noted, calls follow the shape of the dose curve; as a rule, active = well fitted curve in the direction sought with a large enough effect; inconclusive = small, poorly fitted or top-dose-only effect, or another doubt; inactive = no such curve, though single readings can be large; an effect the other way counts as inactive or inconclusive. Unless noted, % is scaled to controls: 0 for no effect and ±100 for the full control effect.
SMILES,HT1080 IDH1KD tx,ELG1 DNA repair,HT1080NT lethal,IL1B secr inh,TDP1 cell CPT,DT40 TDP1 no CPT
COC(=O)Cc1[nH]nc2c1C1(C(=O)N(Cc3ccccc3)c3ccccc31)C(C#N)=C(N)O2 (stereo not drawn),6%,8%,12%,-16,-9%,-7%
CN1CCN(C(=O)C2CCCCC2)CC1,·,·,·,·,-9%,-1%
Cc1ccc(O)c(NC(=O)C2CCCN2C(=O)OCc2ccccc2)c1 (stereo not drawn),-1%,0%,-15%,13,-4%,-2%
O=C(Nc1ccc2c(c1)OCCO2)c1cc2sccc2n1Cc1ccccc1,-13%,?,-5%,?,18µM*,?
CCCCn1c(N)c(N(CC(C)C)C(=O)C2CC(=O)N(Cc3ccco3)C2)c(=O)[nH]c1=O (stereo not drawn),11%,18%,2%,-6,-10%,6%
CCCCNC(=S)NNC(=O)c1csc2ccccc12,2%,9%,?,-28,?,26µM*
COc1ccc(CCNC(=O)Cn2c(=O)c3cccn3c3ccc(F)cc32)c(OC)c1,·,·,·,·,?,-22%
COCCN(CCOC)Cc1cc(=O)oc2cc(OC)ccc12,0%,·,27%,2,16%,?
CCCCOC(=O)c1ccc(NC(=O)Cc2coc3ccc(C(C)C)cc23)cc1,·,·,·,·,26µM*,23µM*
COc1ccc(NC(=O)N2CCCC3(CCN(C(=O)c4c(C)noc4C)CC3)C2)cc1,·,·,·,·,1%,1%
Cc1ccsc1-c1nc(CSCC(=O)N2CCN(c3ccccc3)CC2)c(C)o1,-10%,?,-5%,-16,15µM*,?
CC(NC(=O)COC(=O)c1ccc2c(=O)n3c(nc2c1)CCCCC3)c1ccccc1 (stereo not drawn),5%,11%,-2%[9.24 µM],11,-1%,1%
Cc1sc(=NC(=O)c2ccco2)n(C)c1-c1ccc(Cl)cc1,-1%,?,-2%,-16,12µM*,12µM*
CC(NNC(=S)N1CCN(c2ccccn2)CC1)c1nccc2ccccc12 (stereo not drawn),?,·,-19%,-101*,0.0092µM*,0.018µM*
CCOC(=O)N1CCC(NC(=O)C2CCCN(Cc3nc(-c4cccc(C)c4)oc3C)C2)CC1 (stereo not drawn),?,?,?,-27,5.8µM*,2.6µM*
C=CCOn1c(=O)c(-c2cc3ccccc3o2)[n+]([O-])c2ccccc21,-6%,?,-17%,28,-77%,18µM*
CN(C)S(=O)(=O)c1ccc(C(=O)OCC(=O)Nc2ccc3c(c2)OCO3)cc1,4%,?,6%[9.24 µM],8,-6%,1%
NC(=O)Cn1c(S(=O)(=O)Cc2ccccc2)nc2ccccc21,26%,·,?,21,-9%,20%
Cc1nc(NC(C)c2ccccc2)c2c3c(sc2n1)CCC3 (stereo not drawn),-2%,?,-1%,-1,16µM*,16µM*
CS(=O)(=O)N1CCc2cc(C(=O)Nc3ccc(Cl)c(C(F)(F)F)c3)ccc21,·,·,·,·,18µM*,8.2µM*
CC(C)(C)c1ccc(C(=O)N2CCC2(C)C(=O)Nc2cnc3ccccc3c2)cc1 (stereo not drawn),-19%,·,-2%,-8,23µM*,26µM*
Cn1c(SCC(=O)N2CCCc3ccccc32)ncc(C(=O)Nc2ccc(Cl)cc2)c1=O,·,·,·,·,-19%,-19%
CCOc1ccc(-c2nc(CNC(=O)Nc3ccccc3)c(C)o2)cc1,·,·,·,·,-26%,-13%
NNc1nc2c(Cl)ccc(Cl)c2s1,?,0%,-21%,-24,-11%,?
CCCCCOc1ccc(C(=O)C(c2ccccc2)N2CCOCC2)cc1 (stereo not drawn),-24%,-19%,-11%,?,21µM*,?
SMILES,HT1080 IDH1KD tx,ELG1 DNA repair,HT1080NT lethal,IL1B secr inh,TDP1 cell CPT,DT40 TDP1 no CPT
CC1CC(C)CN(c2oc(-c3ccccc3F)nc2C#N)C1 (stereo not drawn),29%,?,24%,-6,?,?
COc1ccc(-c2cccc3c2C2CC3CCN2C(=O)OCc2ccccc2)cc1 (stereo not drawn),1%,·,-5%,-20,?,?
Oc1ccc(Cl)cc1C=Nc1ccc(Br)cc1,-29%,13%,?,16,-5%,-29%
Cc1ccc(CN(Cc2ccco2)C(=O)COc2c(C)cc(C)cc2C)cc1,·,·,·,·,23µM*,9.2µM*
O=C(CN(Cc1ccccc1)S(=O)(=O)c1ccccc1)N/N=C/c1ccccc1[N+](=O)[O-],-29%,?,?,?,?,21µM*
Cc1ccc(C)c(OCCn2c(=O)c3c(ncn3C3CCCC3)n(Cc3ccccc3)c2=O)c1,-7%,21µM*,-1%,-8,?,?
S=c1[nH]nc(CN2CCCCC2)n1Cc1ccccc1,?,-22%,22%,12,15µM*,16µM*
NS(=O)(=O)c1ccc(NC(=S)NCc2ccccc2Cl)cc1,-2%,-1%,-4%,-3,-23%,?
Cc1ccc(Cc2c(-c3ccc(C#N)cc3)nc3c4ccccc4ccn23)cc1,7%,·,-1%,3,?,?
COC(=O)c1cc(Nc2cc(C)c3ccc(O)cc3n2)cc(C(=O)OC)c1,-9%,?,-1%,-65*,?,-27%
Cc1ccc(-c2onc(C)c2C)cc1S(=O)(=O)N1CCC(C)CC1,·,·,·,·,21µM*,?
CC[C@@H](C)[C@H](NS(=O)(=O)c1cccc2ccccc12)C(=O)N[C@H](C=O)Cc1c[nH]c2ccccc12,·,·,·,·,5.9µM*,5.3µM*
COCCNc1nc2c(c(=O)n(C)c(=O)n2C)n1Cc1cccc(C)c1,-19%,21µM*,-9%,22,6.5µM*,7.3µM*
Cc1ccccc1/C=N/NC(=O)Cc1ccc(Cl)cc1,-13%,-10%,-17%,0,0%,-28%
Cc1ccccc1-c1noc(-c2ccc(NCc3cccnc3)c([N+](=O)[O-])c2)n1,·,·,·,·,4.1µM*,2.3µM*
COC(=O)c1ccc(Nc2c([N+](=O)[O-])c(=O)oc3ccccc23)cc1,-24%,?,-18%,-78*,0%,?
